# Tested on: RIVA
# Assay: growth inhibition by drug plus 177Lu-lilotomab satetraxetan (1 - RLU/untreated control) (fraction); higher = stronger inhibition
# Settings: 177Lu-lilotomab satetraxetan 0.5 ug/ml
# Description: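 RIVA (RI-1) ABC-DLBCL cells were pretreated or not for 18 h with 0.5 ug/ml 177Lu-lilotomab satetraxetan (600 MBq/mg), washed and seeded (3000 cells/well) on 384-well plates pre-printed with the Selleck Cambridge Cancer Compound library. Viability was read by RealTime-Glo luminescence on days 3-6 after seeding. Effect = 1 - RLU/mean RLU of the 48 untreated no-drug control wells per plate; Bliss score = (M-E)/(1-Fa).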
SMILES,"growth inhibition by drug plus 177Lu-lilotomab satetraxetan (10 nM, time (day): 3)","growth inhibition by drug plus 177Lu-lilotomab satetraxetan (10 nM, time (day): 4)","growth inhibition by drug plus 177Lu-lilotomab satetraxetan (10 nM, time (day): 5)","growth inhibition by drug plus 177Lu-lilotomab satetraxetan (10 nM, time (day): 6)","growth inhibition by drug plus 177Lu-lilotomab satetraxetan (100 nM, time (day): 3)","growth inhibition by drug plus 177Lu-lilotomab satetraxetan (100 nM, time (day): 4)","growth inhibition by drug plus 177Lu-lilotomab satetraxetan (100 nM, time (day): 5)","growth inhibition by drug plus 177Lu-lilotomab satetraxetan (100 nM, time (day): 6)"
CC(C)(C)c1[nH]cnc1/C=c1\[nH]c(=O)/c(=C/c2ccccc2)[nH]c1=O [NPI-2358 (Plinabulin)],0.505,0.546,0.548,0.574,0.955,0.967,0.972,0.976
Cc1c(CCOc2ccc(C(=O)O)cc2)c2cc(Cl)ccc2n1C(c1ccccc1)c1ccccc1,0.505,0.573,0.594,0.582,0.296,0.41,0.419,0.435
Nc1cccc2c1C(=O)N(C1CCC(=O)NC1=O)C2=O (stereo not given) [Pomalidomide],0.434,0.529,0.549,0.555,0.439,0.414,0.434,0.443
C=CC(=O)N1CCC[C@@H](n2nc(-c3ccc(Oc4ccccc4)cc3)c3c(N)ncnc32)C1,0.764,0.828,0.848,0.853,0.872,0.9,0.919,0.934
c1ccc(-c2nn3c(c2-c2ccnc4cc(OCCN5CCOCC5)ccc24)CCC3)nc1,0.46,0.581,0.585,0.558,0.237,0.413,0.439,0.459
